Holding throughout (assay): PBM binding z-score (relative to random genomic background probes); higher = stronger binding; sequences stand for … in GC…GCGATTGACAGCGTAGAATGAAGG
Experiment [1] concerns PPARg:RXRa DBDmut IVT, anti-RXR (DBD mutation: RXRa K156A/R161A, NR concentration 270 nM, RXRa partner concentration 90 nM). A digest of the protocol: (§1)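 On custom Agilent 4×180K arrays, double-stranded probes with 34-nt variable regions carried direct-repeat seeds, single-nucleotide variants, half-site ablations or random human genomic background. Ligand-free nuclear receptor dimers were applied for 1 h, and binding was read with antibodies against each partner (one per run). Binding z-scores come from regression-normalized fluorescence, with the random background probes as reference.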

Experiment [2] concerns PPARg:RXRa IVT, anti-PPARg (NR concentration 270 nM, RXRa partner concentration 90 nM). The essentials: as §1
Experiment [3] has as its system PPARg DBDmut:RXRa IVT, anti-PPARg (DBD mutation: PPARg1 K132A/R137A, NR concentration 270 nM, RXRa partner concentration 90 nM). The essentials:
as §1

The test system of experiment [4] is PPARg DBDmut IVT, anti-PPARg (DBD mutation: PPARg1 K132A/R137A, NR concentration 270 nM). A digest of the protocol:
as §1

Experiment [5] has as its system PPARg homodimer (NR concentration 180 nM). The essentials:
as §1

Experiment [6] has as its system PXR:RXRa (NR concentration 270 nM, RXRa partner concentration 90 nM). The essentials: as §1
In experiment [7] the test system is PXR homodimer (NR concentration 270 nM). The essentials:
as §1

The test system of experiment [8] is RARa:RXR (NR concentration 270 nM, RXRa partner concentration 90 nM). A digest of the protocol:
as §1

Experiment [9] concerns RARa homodimer (NR concentration 270 nM). The essentials: as §1
For experiment [10], the system named is RARb:RXRa (NR concentration 270 nM, RXRa partner concentration 90 nM). The essentials: as §1
In experiment [11] the test system is RARb homodimer (NR concentration 270 nM). A digest of the protocol: as §1
Experiment [12] has as its system RARg:RXRa (NR concentration 270 nM, RXRa partner concentration 90 nM). A digest of the protocol:
as §1

Experiment [13] has as its system RARg homodimer (NR concentration 270 nM). A digest of the protocol: as §1
The subject of experiment [14] is RXRa DBDmut IVT, anti-RXR (DBD mutation: RXRa K156A/R161A, NR concentration 90 nM). A digest of the protocol: as §1
In experiment [15] the test system is RXRa homodimer (NR concentration 180 nM). The essentials:
as §1

Experiment [16] has as its system THRa:RXRa (NR concentration 90 nM, RXRa partner concentration 90 nM). A digest of the protocol: as §1
The test system of experiment [17] is THRa homodimer (NR concentration 90 nM). The essentials: as §1
Experiment [18] deals with VDR homodimer (NR concentration 270 nM). A digest of the protocol: as §1

Regarding GCTAGTTGGTCAGTAAAAGGTCATACACCGGTCG, the PBM binding z-score in experiment [1] was 0.651; in [2] it was 2.38; in [3], -0.0949; in [4], -0.0441; in experiment [5] it was 3.01; in experiment [6], 4.5. The PBM binding z-score was 1.09 in [7]; 5.05 in experiment [8]; 1.09 in experiment [9]; 3.94 in experiment [10]; 4.93 in experiment [11]; 4.81 in experiment [12]. For the same sequence, the PBM binding z-score stood at 3.6 in [13]; 0.515 in experiment [14]; 4.8 in experiment [15]; 3.39 in experiment [16]; 1.35 in experiment [17]; 2.09 in experiment [18].

Take TCCGCTAGGTCAGTTGGTCAGCTAACGAGCTGCC: the PBM binding z-score was 2.32 in experiment [1]; 2.55 in [2]; -0.0326 in experiment [3]; -0.848 in [4]; 0.175 in [5]; 0.233 in [6]. For the same sequence, the PBM binding z-score in experiment [7] was -0.744; in experiment [8] it was 0.687; in [9], -0.7; in [10] it was 3.44; in experiment [11], 2.85; in [12], 2.77. Also, the PBM binding z-score in experiment [13] was 3.75; in experiment [14] it was 0.733; in [15], 1.01; in [16] it was 1.27; in experiment [17] it was 0.178; in experiment [18], -0.514.

Turning to ACTAGTTGGTCAGCTGAAGTCACACACAATTCGG, the PBM binding z-score was 0.924 in experiment [1]; 0.828 in [2]; 0.539 in [3]; 0.649 in experiment [4]; 0.462 in [5]; -0.105 in experiment [6]. The PBM binding z-score in experiment [7] was -0.357; in [8], 0.136; in [9], 0.213; in experiment [10], 0.828; in experiment [11] it was 0.741; in experiment [12], 0.686. In addition, the PBM binding z-score was 0.796 in experiment [13]; 0.337 in experiment [14]; 0.297 in experiment [15]; 0.346 in experiment [16]; -0.0517 in experiment [17]; 0.0981 in experiment [18].

With ATCGAAAGGTCGTGATGTGAGTATACAGAAAGGC, the PBM binding z-score in experiment [1] was -0.177; in [2] it was 1.63; in experiment [3], 1.58; in experiment [4], 1.08; in experiment [5], 1.07; in [6], 2.71. The PBM binding z-score stood at 0.368 in experiment [7]; 3.38 in [8]; 0.598 in experiment [9]; 3.68 in experiment [10]; 2.33 in experiment [11]; 3.91 in experiment [12]. The PBM binding z-score in [13] came out at 3.35; in experiment [14] it was 1.1; in experiment [15], 4.56; in [16], 2.34; in [17], 0.0191; in experiment [18], 0.997.

TTACCAAGGTGAGCTGATGTCGTTGATCCAACTC: the PBM binding z-score was 1.17 in experiment [1]; 1.55 in experiment [2]; -0.517 in experiment [3]; 0.259 in experiment [4]; -0.264 in experiment [5]; 0.24 in experiment [6]. Moreover, the PBM binding z-score was -0.552 in experiment [7]; 0.2 in experiment [8]; -0.759 in experiment [9]; 0.933 in [10]; 0.273 in [11]; 0.225 in experiment [12]. Further, the PBM binding z-score is 0.147 in [13]; -0.369 in [14]; 0.239 in experiment [15]; 1.48 in experiment [16]; 0.0669 in experiment [17]; -0.492 in experiment [18].

For TCTAGCAGACCAGAGGGTCACTCAAGAGGTACGG, the PBM binding z-score was 0.667 in [1]; -0.0326 in [2]; -0.965 in [3]; -2.06 in experiment [4]; 0.364 in experiment [5]; 1.38 in experiment [6]. Also, the PBM binding z-score in experiment [7] was -0.694; in experiment [8], 1.85; in [9], -0.734; in experiment [10] it was 1.81; in experiment [11], 2.18; in [12], 1.95. The PBM binding z-score in [13] was 1.42; in experiment [14], -0.0475; in [15], 2.19; in experiment [16] it was 1.43; in experiment [17], -0.387; in experiment [18], 0.415.

As for ACAGACAGGTGAGTGAAAGTAACTCAGCTGGACG, the PBM binding z-score in [1] was 0.546; in experiment [2], 0.438; in [3], -0.222; in experiment [4] it was 0.175; in [5], -1.05; in [6], -0.413. For the same sequence, the PBM binding z-score was -0.648 in experiment [7]; 0.2 in [8]; -0.554 in [9]; 0.304 in [10]; -0.349 in experiment [11]; 0.188 in [12]. Moreover, the PBM binding z-score was 0.291 in experiment [13]; -0.517 in experiment [14]; 0.309 in [15]; -0.377 in experiment [16]; -0.737 in experiment [17]; -0.536 in [18].

Take AATACAGGGTCATCGTAGGCCACAGTACGCACAG: the PBM binding z-score in [1] is 3.1; in experiment [2], 4.6; in [3], 2.5; in [4], 1.08; in [5], 2.97; in experiment [6], 5.59. For the same sequence, the PBM binding z-score in experiment [7] stood at 0.511; in [8] it was 5.47; in experiment [9], 1.06; in [10], 4.59; in experiment [11] it was 4.02; in experiment [12], 6. For the same sequence, the PBM binding z-score in [13] is 5.52; in experiment [14], 3.39; in [15], 6.9; in experiment [16] it was 4.93; in [17], 1.72; in experiment [18], 3.13.

The values above are taken from the supplement of paper PMC6555819.
